Among the data in PubChem BioAssay AID1347426 (Functional Genomics Laboratory (NCATS/FGL), 2020) are median seed-adjusted z-score values, retold here.

The campaign covered roughly 31,000 sequences. About 1,400 (4.5%) were called active.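 The calls were made as follows: active = median seed-adjusted z-score above 1 or below -1; inactive = the rest.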 Many of the other results were omitted from the sample, so actives are more common in it than they were.

This experiment in a line: Novel Modifiers of Survival Motor Neuron (SMN) Protein: Gene Identification via Genome-wide siRNA Screen.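 Also: luminescence tracks full-length SMN protein made from the SMN2 reporter.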 As to conditions: HEK293T SMN2-luciferase reporter, siRNA knockdown, 72 h; actives lie on both sides. In short, it runs like this:
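Each of three siRNAs per gene is reverse-transfected (1 pmol) into reporter HEK293T cells whose luciferase output tracks SMN protein level. After 72 h culture, ONE-Glo luminescence is control-normalized, log10-transformed and MAD-standardized; Common Seed Analysis deprioritizes seed-driven hits.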
Background: A reporter such as luciferase makes a cellular process visible.
Consider GGCCUUACCAAUCAUCAUUTT against SLC28A2, for which the median seed-adjusted z-score was -0.076 (inactive).

Take GGGACCAAAAUCAAUGAAATT against PCBP3: the median seed-adjusted z-score was -0.0373 (inactive). The value for GCAACUCCAAUGUCAGUGATT against TAF9B was -0.0247 (inactive). The figure for CUGGAAGUGUUAUUCCUAATT against FOXD4L1 is 0.271 (inactive); for CCACGUCACCAGUACUAUATT against UBA1 it is 1.34 (active); for GAGCAUUAUGUUACACCAATT against TTC6 it is 0.234 (inactive).

As for CAAGCAUCUUUGUCAAAGATT against PTH2R, the median seed-adjusted z-score was -0.492 (inactive). The figure for GUGUAGACAUAGUCUAAAATT against ZNF532 is -0.0289 (inactive).

As to CACUGACACUUACAAUGAATT against UGT3A1, the median seed-adjusted z-score was 0.864 (inactive). For GGUCCAAGCUGAUUACCCUTT against UNC13A, the median seed-adjusted z-score was -2.1 (active).

As for GGAUGAUAAUGCUAAUCCATT against PPP1R3A, the median seed-adjusted z-score was -0.241 (inactive). The figure for CGAACCUAAUGCUCAACAATT against PREX2 is -0.0625 (inactive). The figure for CAGUGAGAGUUUCAUCUUUTT against PKD1L2 is -1.17 (active).

As to CCAAGAGUGAUGCAGAGGATT against CABP4, the median seed-adjusted z-score is 0.146 (inactive). The figure for GCCCUGACAUUUCCCGAAATT against FOXJ2 is -0.627 (inactive); for GGCGAACAGUUCUACAUGUTT against IFT57 it is -1.1 (active). The figure for CUGGUACAGUGAUCGGGAATT against PCDH12 is 0.0177 (inactive); for GAAGAUUGGUGAUCUAGGATT against WNK3 it is -0.466 (inactive). The value for GCCCAACAAGUGCAUGUUUTT against GLIS1 was 0.838 (inactive); that for GCACGAAUGAGGACGAUGATT against SPRY4 was -1.23 (active). GGAAUUUAAGUGAUAGUGATT against CPEB2: the median seed-adjusted z-score was -0.00928 (inactive). The figure for CAAGGUAUUAUGCAACGUATT against FLG is 0.221 (inactive). The figure for UCACUGUCCCAGACACCAATT against EPO is 0.148 (inactive).

As to UCGAGCAACUUAUUCCAUATT against MED30, the median seed-adjusted z-score is -2.06 (active). The figure for ACAGCGAGGUCAAAAGAAATT against HSD11B1 is -0.174 (inactive). The value for GUUCGAAUCAAGAACCCUATT against NT5C3 was -0.456 (inactive).

In the case of GGACAGAGCAAAAACUUCUTT against DYRK4, the median seed-adjusted z-score was -0.824 (inactive). The value for GCCUGAAACUGGAGCCUCATT against SLC3A2 was -0.0428 (inactive). The figure for CCAUCAUCCCUAAGCGAAUTT against REXO1 is -0.748 (inactive).

Turning to AGAGCUAGAUGGAAGAACATT against SFRS3, the median seed-adjusted z-score was 2.74 (active). The value for CGAAGUUCAUAGACGAGAUTT against PPP1R2 was 0.208 (inactive); that for GCAUACCUCAGUUCCAAGATT against CDY2A was 0.75 (inactive); that for CCAUUGGGCUAUGACCUGATT against ACOT4 was -0.158 (inactive).

On to CCAUUAUUGCUGCCCGGAATT against PGM5, for which the median seed-adjusted z-score is -0.0543 (inactive). GGACAUUCUAGAGAAAGAATT against SUPT5H: the median seed-adjusted z-score was -4.02 (active).

Turning to CGGUUCCUUUAUUACCAAATT against TNFRSF21, the median seed-adjusted z-score was 0.225 (inactive). The figure for GGCCGUUUGUCAUUCCCUUTT against CBFA2T3 is -0.135 (inactive); for AGUUAGAGGUAGCAUUAUATT against FZD5 it is -0.129 (inactive); for CGACGACGUGCAAGACCAATT against ZNF787 it is -0.0628 (inactive).

Take CCUGGAUCCAAAUAGCGAATT against SMARCA2: the median seed-adjusted z-score is -0.458 (inactive).

Turning to CCGCUUGACUAUGAGCUCATT against TTC7A, the median seed-adjusted z-score was -0.303 (inactive). The figure for CACCAUCUCCGGGAACAGATT against FUT1 is 0.000845 (inactive); for GCAAGUGGUUUGUCAGUAATT against B3GALT5 it is 0.144 (inactive). The figure for GCAUGGAUGCUUCUAGACATT against AKAP9 is -1.22 (active); for CUAUAGAUGUGAUCAGUGUTT against ZNF32 it is 0.034 (inactive). The figure for GGUUAUGUAGUAACGAGUUTT against ALS2 is 0 (inactive); for CCGUCAUGCACUUACCUUUTT against ADCY9 it is 0.269 (inactive); for GGAAAGAGUUCAGUCGGAATT against ZNF671 it is -0.0551 (inactive). For the sequence GCCUUGUAAAAAUCAACUUTT against ZNF528, the median seed-adjusted z-score was -0.0746 (inactive). For CCCAAUCAAGUGUUACAAATT against JMJD1C, the median seed-adjusted z-score is 0.0338 (inactive). For the sequence GGCUCGCUUUGAAAAGCUATT against LIN7A, the median seed-adjusted z-score was -1.39 (active). The value for CUUCCGUUAUGAUACAGAATT against GABRA2 was -0.272 (inactive); that for GCAUGGUACUCUAUAGUCUTT against FAT4 was -0.363 (inactive); that for CAGCAACCAAUGAUAUAUATT against POLR2K was -3.72 (active). Regarding CGUGCUUUGAGUACCCGAATT against TAT, the median seed-adjusted z-score is 0.257 (inactive).

For the sequence GUAUCUGACUGACAUCCUUTT against PLCH2, the median seed-adjusted z-score is 0.593 (inactive). The figure for GGAAAGAUCUUCAAUCAUATT against ZNF597 is 0.366 (inactive). The figure for CCUACUACCUCAAACACCATT against SYVN1 is -1.41 (active); for AGGAAGAAUUUAAUCCUGATT against CYP26A1 it is 0.0569 (inactive). The figure for CCGAAGAAGCAAUAUCGAATT against CRKRS is -1.16 (active); for CGGUCAUUUCGUCGAGAUATT against HSF5 it is 0.369 (inactive). In the case of CCCUCCAUGGAAUAGAAUATT against FCER1A, the median seed-adjusted z-score was -0.0293 (inactive). In the case of GGUGCUCUCGGUUGCACAATT against U2AF1, the median seed-adjusted z-score was 2.08 (active). Consider GCAAAUGUCAGAGAUUGAATT against SFXN5, for which the median seed-adjusted z-score is 0 (inactive). In the case of GAAAGGAUCAGUGUCGAUATT against OCRL, the median seed-adjusted z-score was -0.545 (inactive).

For the sequence CCAUGUGAUUAUGUACUCATT against ELOVL4, the median seed-adjusted z-score was 0.166 (inactive). The value for GGAUUUGGAGUAGAUCAAUTT against TIAL1 was -0.985 (inactive); that for AAAGCAAGCUGUUACAAAATT against ACAT2 was 1.25 (active). The value for AGAUGUUCUUAAGACCAAATT against PACSIN2 was 0.73 (inactive). The figure for GAAAUGGACCAGACACUAATT against POU2F2 is 0.163 (inactive); for GGAGACCAACUGCAACUUUTT against ZACN it is 0.065 (inactive); for CUUCCUUCGUCUUCACCUATT against FOS it is 0.343 (inactive).

For CCAUGUUUGAACAAGCCCATT against MYL7, the median seed-adjusted z-score is -1.21 (active).

On to CCAACCUUCUGAAUACGUUTT against GPR126, for which the median seed-adjusted z-score was -0.243 (inactive). The figure for GCAAAAUGAUCAUUAAUGATT against EIF3C is 0.56 (inactive); for CGAAUAUACCAGGACGAAATT against SATB1 it is 0 (inactive). The figure for GGAGCUCACUGACGAGAAUTT against POLR2C is -2.95 (active); for CGUGCACUAUAUUGCAGUUTT against PRMT2 it is 0.0895 (inactive).

Turning to GGGUCACAGAGGUCGAUAUTT against PDILT, the median seed-adjusted z-score is -0.0994 (inactive). The value for CAGUAUACGUGGUGCACGATT against PFKL was 0 (inactive). As for CAUUCAGCUUGUCACGUCATT against THOC4, the median seed-adjusted z-score is -1.54 (active). The figure for GGAAAUCUCGGAGAUCACATT against MLYCD is -0.154 (inactive). Regarding CAAGUUCCUUAACAAGGAATT against EIF2B4, the median seed-adjusted z-score was 0 (inactive). The figure for GCCGAACUAUCUGAGAAUATT against PCDH1 is -0.514 (inactive).

As for CCACUGGGCUAAUUCUACATT against ALPPL2, the median seed-adjusted z-score is 0.331 (inactive). CCCUUUUCUUUAUCCCUGATT against IL9R: the median seed-adjusted z-score was -1.33 (active). The figure for GAACCGCCCUCCUGAUUAATT against WNT3A is -0.66 (inactive). With GCCUUCUCCUCUCAUAACATT against ZNF683, the median seed-adjusted z-score is -0.452 (inactive). The value for CAUUUCGACUGGAUCAUAUTT against CLK1 was -0.436 (inactive). The value for GGAUCUUGAAUUCAACUAUTT against TLR8 was 0 (inactive); that for GAUGACUACUUAGCUCUAATT against FLJ90650 was 0.427 (inactive). For GGACGGUCGUGAUGGAUAATT against SAFB2, the median seed-adjusted z-score is 0.0394 (inactive). The figure for GACUAAAGAUUCAGAUAAATT against TRIM13 is 0.712 (inactive). The value for ACAGGAUUCCAGAAAUGGATT against REG1A was 0.596 (inactive). The figure for GGGUAACCACUGACAUUCATT against SUPT5H is -4.02 (active); for GAAGCUUACAGAUUCGAUATT against CNTNAP2 it is -0.196 (inactive); for UGCUCUCAGUGGAAGAGGATT against TNFRSF8 it is 0.739 (inactive).

Turning to CCAGGCCCAUUCUACAAUATT against PEAR1, the median seed-adjusted z-score was 0.071 (inactive). The value for CACGCAGAGUUACCGAAAATT against SPEN was -1.69 (active). On to GGUUUGAAAUUCUAACAAATT against TXNDC6, for which the median seed-adjusted z-score was 0.156 (inactive). The value for CGGGAGAAGUCCUACCUGUTT against KIF19 was 0.342 (inactive); that for CCUUGGAGGAGAUCGCUGATT against TEKT2 was -0.349 (inactive); that for GAACUGUCGGCGGAACAUUTT against MFAP3L was 1.03 (active). The figure for GGGAAUUACCAGUUACGGATT against TMPRSS12 is 0.0961 (inactive); for GGCUAGCUGAUAUCAGUUUTT against DDX31 it is 0.0144 (inactive). For CACGGUCUGUUCUCAGAUUTT against MXD4, the median seed-adjusted z-score was 0.688 (inactive). As for GACACGAUUCUUUACCAAATT against CHEK1, the median seed-adjusted z-score was -5.1 (active). The value for CCGCUGAACCUGUUGAAGATT against SGMS2 was -0.492 (inactive); that for CACUGACUAUUAUCAUUCATT against WHSC1L1 was -0.283 (inactive).
